# Measurements: the supplement of paper PMC11732987, “Enantioselective OTUD7B fragment discovery through chemoproteomics screening and high-throughput optimisation” (Communications Chemistry, 2025)
# A number with no mark means an inactive call.
# Experiments:
# Assay in all cases: log2 ratio of Biotin-Ahx-Ub-VS probe labelling (fragment/DMSO); higher = less target engagement (more negative = stronger competition), active = hit call of the paper (q ≤ 0.05, log2 ratio ≤ -1)
# Details in all cases: compound concentration: 200 uM; treatment time: 3 h
# OTUD6B = target: T1, OTUD6B (UniProt Q8N6M0)
# T1 sequence (whole entry): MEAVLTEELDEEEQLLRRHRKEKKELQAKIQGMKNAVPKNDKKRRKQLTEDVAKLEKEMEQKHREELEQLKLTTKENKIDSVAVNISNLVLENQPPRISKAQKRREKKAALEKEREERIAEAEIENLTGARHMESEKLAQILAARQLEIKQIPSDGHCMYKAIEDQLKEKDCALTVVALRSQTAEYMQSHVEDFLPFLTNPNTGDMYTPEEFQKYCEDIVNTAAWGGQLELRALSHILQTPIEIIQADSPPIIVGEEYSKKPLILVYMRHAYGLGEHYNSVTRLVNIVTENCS
# Outline: (§1)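 Labelling with Biotin-Ahx-Ub-VS (0.5 µM final, 1 h) followed a 3 h triplicate treatment of HEK293T lysate (495 µg per sample, Tris/CHAPS/IGEPAL buffer with protease inhibitors) with fragment at 200 µM or vehicle. Labelled DUBs were NeutrAvidin-enriched, digested with LysC and trypsin, and run by diaPASEF LC-MS/MS. The values, average log2 fragment/vehicle ratios by unpaired t-test, come from global-median-normalised Spectronaut label-free quantities. Proteins with ≥2 unique peptides were used.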
# OTUD7B = target: T2, OTUD7B (UniProt Q6GQQ9)
# T2 sequence (whole entry): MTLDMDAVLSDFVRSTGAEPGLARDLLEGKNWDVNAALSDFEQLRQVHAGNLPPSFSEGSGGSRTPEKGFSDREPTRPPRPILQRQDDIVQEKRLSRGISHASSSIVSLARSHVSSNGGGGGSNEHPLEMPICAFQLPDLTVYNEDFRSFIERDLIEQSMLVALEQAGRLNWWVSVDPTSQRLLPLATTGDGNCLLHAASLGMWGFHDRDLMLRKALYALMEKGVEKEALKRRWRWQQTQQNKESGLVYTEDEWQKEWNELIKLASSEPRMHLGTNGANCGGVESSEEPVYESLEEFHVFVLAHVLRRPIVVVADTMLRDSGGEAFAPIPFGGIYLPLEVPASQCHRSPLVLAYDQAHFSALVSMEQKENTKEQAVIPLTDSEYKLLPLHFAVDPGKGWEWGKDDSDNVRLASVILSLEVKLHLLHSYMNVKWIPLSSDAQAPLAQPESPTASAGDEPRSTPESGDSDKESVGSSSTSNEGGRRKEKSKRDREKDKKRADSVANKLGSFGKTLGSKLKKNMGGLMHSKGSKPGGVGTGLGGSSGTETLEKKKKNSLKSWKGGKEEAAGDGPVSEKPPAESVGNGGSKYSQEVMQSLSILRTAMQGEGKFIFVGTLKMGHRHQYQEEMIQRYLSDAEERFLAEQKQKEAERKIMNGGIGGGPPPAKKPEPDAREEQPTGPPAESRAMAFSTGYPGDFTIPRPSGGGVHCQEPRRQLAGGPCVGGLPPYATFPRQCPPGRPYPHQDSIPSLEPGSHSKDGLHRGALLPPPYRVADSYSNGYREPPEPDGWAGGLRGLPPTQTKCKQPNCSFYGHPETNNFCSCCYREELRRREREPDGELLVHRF
# Outline: as §1
# PRPF8 = PRPF8 (UniProt Q6P2Q9)
# Outline: as §1
# PSMD7 = target: T3, PSMD7 (UniProt P51665)
# T3 sequence (whole entry): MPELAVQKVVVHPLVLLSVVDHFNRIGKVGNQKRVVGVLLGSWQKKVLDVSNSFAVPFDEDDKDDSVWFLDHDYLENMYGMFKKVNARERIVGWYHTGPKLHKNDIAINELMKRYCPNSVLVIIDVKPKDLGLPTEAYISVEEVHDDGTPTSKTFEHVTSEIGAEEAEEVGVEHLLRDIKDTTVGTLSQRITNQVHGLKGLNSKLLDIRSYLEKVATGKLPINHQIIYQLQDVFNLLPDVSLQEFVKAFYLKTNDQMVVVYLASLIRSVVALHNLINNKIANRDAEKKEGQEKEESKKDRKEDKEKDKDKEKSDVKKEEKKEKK
# Outline: as §1
# UCHL1 = UCHL1 (UniProt P09936)
# UCHL1, sequence (P09936 whole entry, looked up): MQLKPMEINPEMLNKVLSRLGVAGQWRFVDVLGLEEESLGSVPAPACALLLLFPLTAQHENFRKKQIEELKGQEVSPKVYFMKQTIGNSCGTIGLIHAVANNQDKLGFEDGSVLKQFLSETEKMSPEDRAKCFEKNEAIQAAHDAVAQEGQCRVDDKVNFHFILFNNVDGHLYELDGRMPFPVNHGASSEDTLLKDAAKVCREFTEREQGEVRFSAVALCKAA
# Outline: as §1
# UCHL3 = target: T4, UCHL3 (UniProt P15374)
# T4 sequence (whole entry): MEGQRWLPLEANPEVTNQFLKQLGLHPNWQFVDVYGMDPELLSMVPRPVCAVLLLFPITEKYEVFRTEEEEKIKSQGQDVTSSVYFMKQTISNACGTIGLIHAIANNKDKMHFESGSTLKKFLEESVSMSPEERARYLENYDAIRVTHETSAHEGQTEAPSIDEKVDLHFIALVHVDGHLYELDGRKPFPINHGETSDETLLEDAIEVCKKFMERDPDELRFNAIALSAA
# Outline: as §1
# UCHL5 = target: T5, UCHL5 (UniProt Q9Y5K5)
# T5 sequence (whole entry): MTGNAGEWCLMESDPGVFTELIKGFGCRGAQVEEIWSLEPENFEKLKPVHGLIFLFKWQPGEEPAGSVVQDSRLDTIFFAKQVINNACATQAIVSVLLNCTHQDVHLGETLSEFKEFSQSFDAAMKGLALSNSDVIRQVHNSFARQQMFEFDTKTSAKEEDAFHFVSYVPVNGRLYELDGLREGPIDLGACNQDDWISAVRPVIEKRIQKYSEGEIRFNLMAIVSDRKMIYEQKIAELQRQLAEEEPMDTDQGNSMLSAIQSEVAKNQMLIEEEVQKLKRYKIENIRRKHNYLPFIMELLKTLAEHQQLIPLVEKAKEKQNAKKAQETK
# Outline: as §1
# USP10 = USP10 (UniProt Q14694)
# USP10, sequence (Q14694 whole entry): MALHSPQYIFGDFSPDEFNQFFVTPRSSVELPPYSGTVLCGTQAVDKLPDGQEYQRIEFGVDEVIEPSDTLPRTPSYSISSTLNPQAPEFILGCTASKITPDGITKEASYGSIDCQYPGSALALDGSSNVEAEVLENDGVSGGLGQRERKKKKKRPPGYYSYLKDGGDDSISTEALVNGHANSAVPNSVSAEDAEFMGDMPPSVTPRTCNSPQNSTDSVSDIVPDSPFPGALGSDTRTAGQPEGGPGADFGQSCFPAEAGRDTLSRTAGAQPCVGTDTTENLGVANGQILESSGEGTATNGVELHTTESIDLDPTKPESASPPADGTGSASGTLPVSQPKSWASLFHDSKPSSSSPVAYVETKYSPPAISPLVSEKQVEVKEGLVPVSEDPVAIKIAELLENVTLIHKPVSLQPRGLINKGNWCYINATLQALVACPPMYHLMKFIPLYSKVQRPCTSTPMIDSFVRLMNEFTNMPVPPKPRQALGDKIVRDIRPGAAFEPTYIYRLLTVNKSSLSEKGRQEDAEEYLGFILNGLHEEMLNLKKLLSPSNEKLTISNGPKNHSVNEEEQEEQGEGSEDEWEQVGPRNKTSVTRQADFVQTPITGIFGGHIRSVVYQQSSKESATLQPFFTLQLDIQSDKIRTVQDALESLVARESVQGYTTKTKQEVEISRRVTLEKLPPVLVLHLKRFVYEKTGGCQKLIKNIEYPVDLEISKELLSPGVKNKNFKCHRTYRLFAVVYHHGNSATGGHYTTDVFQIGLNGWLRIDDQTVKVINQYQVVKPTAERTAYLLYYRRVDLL
# Outline: as §1
# USP15 = target: T6, USP15 (UniProt Q9Y4E8)
# T6 sequence (whole entry): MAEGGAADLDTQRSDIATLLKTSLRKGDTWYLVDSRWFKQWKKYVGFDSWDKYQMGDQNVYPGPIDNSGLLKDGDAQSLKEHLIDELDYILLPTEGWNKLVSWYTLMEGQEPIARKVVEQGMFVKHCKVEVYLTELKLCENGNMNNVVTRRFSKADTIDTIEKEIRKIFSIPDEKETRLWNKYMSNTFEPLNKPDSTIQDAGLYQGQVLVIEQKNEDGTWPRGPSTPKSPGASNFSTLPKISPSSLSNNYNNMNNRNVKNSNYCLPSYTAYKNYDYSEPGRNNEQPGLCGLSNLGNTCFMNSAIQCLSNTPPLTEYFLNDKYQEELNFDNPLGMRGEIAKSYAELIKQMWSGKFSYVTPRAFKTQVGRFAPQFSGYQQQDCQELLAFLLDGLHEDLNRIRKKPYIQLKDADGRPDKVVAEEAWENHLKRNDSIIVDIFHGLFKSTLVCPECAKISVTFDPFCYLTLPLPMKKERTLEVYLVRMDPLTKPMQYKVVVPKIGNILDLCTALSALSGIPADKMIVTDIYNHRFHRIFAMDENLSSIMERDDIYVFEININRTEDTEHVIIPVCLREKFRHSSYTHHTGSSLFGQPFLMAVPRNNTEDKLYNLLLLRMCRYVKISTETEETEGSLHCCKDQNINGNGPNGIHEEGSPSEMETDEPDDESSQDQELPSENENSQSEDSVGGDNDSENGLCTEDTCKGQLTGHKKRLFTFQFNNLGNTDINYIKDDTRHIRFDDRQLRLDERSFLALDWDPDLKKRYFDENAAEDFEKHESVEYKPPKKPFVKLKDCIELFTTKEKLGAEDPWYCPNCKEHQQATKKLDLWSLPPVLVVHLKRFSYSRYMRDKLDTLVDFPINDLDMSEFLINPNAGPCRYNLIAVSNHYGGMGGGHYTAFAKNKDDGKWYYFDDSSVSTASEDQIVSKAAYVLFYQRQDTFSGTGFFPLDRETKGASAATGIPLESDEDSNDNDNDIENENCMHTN
# Outline: as §1
# USP16 = USP16 (UniProt Q9Y5T5)
# USP16, sequence (Q9Y5T5 whole entry, looked up): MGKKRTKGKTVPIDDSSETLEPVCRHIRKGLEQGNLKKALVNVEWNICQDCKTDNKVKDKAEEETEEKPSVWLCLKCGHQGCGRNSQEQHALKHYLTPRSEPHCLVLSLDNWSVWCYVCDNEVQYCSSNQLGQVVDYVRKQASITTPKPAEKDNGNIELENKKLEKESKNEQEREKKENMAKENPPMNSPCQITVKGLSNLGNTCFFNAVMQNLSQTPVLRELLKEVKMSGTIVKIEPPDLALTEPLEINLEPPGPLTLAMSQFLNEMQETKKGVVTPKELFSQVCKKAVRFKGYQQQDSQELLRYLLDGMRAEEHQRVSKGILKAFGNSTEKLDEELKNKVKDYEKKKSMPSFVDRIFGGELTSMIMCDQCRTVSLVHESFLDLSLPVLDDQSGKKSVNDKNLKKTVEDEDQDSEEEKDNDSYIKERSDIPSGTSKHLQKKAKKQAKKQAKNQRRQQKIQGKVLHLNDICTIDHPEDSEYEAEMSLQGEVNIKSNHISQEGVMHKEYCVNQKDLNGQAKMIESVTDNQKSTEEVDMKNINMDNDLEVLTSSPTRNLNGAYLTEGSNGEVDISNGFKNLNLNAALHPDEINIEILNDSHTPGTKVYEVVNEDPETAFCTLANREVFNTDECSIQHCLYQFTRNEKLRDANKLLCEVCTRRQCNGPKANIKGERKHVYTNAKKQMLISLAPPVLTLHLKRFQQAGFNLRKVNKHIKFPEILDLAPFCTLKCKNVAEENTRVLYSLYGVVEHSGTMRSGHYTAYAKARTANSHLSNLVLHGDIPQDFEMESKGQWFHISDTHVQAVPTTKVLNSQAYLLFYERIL
# Outline: as §1
smiles,measurement,setting,value
Cc1conc1C1CN(C(=O)CCl)C1,log2 ratio of Biotin-Ahx-Ub-VS probe labelling,OTUD6B,-0.688
same,log2 ratio of Biotin-Ahx-Ub-VS probe labelling,OTUD7B,-1.6 (active)
same,log2 ratio of Biotin-Ahx-Ub-VS probe labelling,PRPF8,-0.125
same,log2 ratio of Biotin-Ahx-Ub-VS probe labelling,PSMD7,-0.499
same,log2 ratio of Biotin-Ahx-Ub-VS probe labelling,UCHL1,-2.04 (active)
same,log2 ratio of Biotin-Ahx-Ub-VS probe labelling,UCHL3,-0.637
same,log2 ratio of Biotin-Ahx-Ub-VS probe labelling,UCHL5,-0.912
same,log2 ratio of Biotin-Ahx-Ub-VS probe labelling,USP10,-0.254
same,log2 ratio of Biotin-Ahx-Ub-VS probe labelling,USP15,-1.15 (active)
same,log2 ratio of Biotin-Ahx-Ub-VS probe labelling,USP16,-0.0913
